# Screens deposited in PubChem BioAssay by National Center for Advancing Translational Sciences (NCATS).
# Most compounds without a hit are left out; they make up all but 7.1% or so of the library.
# PINK1 expr mod: changes PINK1 expression; PINK1 immunofluorescence, high-content cytometry, 24 h; Potency, µM (doses to about 76.6 µM), actives largely listed as activators; 410,000 tested, 0.2% active; AID 624263; active = well fitted activation curve with a large enough effect; inconclusive = small, poorly fitted or top-dose-only effect; cell line not stated here; note: nearly all actives have a fitted effect of over 65% in size
#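 Decision-based qHTS: stable cells, 24 h exposure to five compound concentrations, CCCP as control. Fixed cells stained for PINK1 plus nuclear, mitochondrial and cell markers, cytometer read.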
# ATXN viability: reduces viability in counter-screen for ATXN expression inhibitors; S2 cells (HEK-293 line with an ATXN2-luciferase reporter) viability, CellTiter-Fluor protease fluorescence, 24 h; Potency, µM (series often up to 56.7 µM), actives largely listed as cytotoxic; 400,000 tested, 0.49% active; note: nearly all actives have a fitted effect of over 40% in size
# ATXN2 expr inh: ATXN2 expression inhibition. HEK-293 ATXN2-luciferase reporter, luminescence, 24 h. Potency, µM (doses to about 57 µM), most hits filed as inhibitors. 360,000 tested, 0.72% active; note: nearly all actives have a fitted effect of over 55% in size
#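 qHTS (up to 57 uM final) was run with 24 h compound exposure of reporter cells at 37 °C. Each well was multiplexed: SteadyGlo luminescence measured ATXN2-luciferase expression after a fluorogenic Gly-Phe-AFC viability readout (25 uM final).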
# SW480 rerep: inducers of DNA re-replication in SW480 colon cancer cells. SW480 DNA re-replication, Hoechst DNA content imaging, 48 h. Potency, µM (doses to about 46.1 µM), actives largely listed as activators. 340,000 tested, 1.8% active; note: nearly all actives have a fitted effect of over 55% in size
#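 Image-based DNA-content assay: after two days of treatment, nuclei were labelled with the DNA dye Hoechst and imaged, and hits were compounds raising the count of nuclei showing high fluorescence intensity.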
# IL1B secr inh: blocks inflammasome-driven IL-1 beta release; THP-1 LPS/ATP IL-1B secretion, AlphaLISA, 16 h; hits give low values; activity change, % at 57.5 µM; 360,000 tested, 4.7% active; in the data active = activity change below about -50%; inconclusive = mostly about -30% to -49%
#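 THP-1 cells pretreated 1 hr with compounds (up to 57.5 uM final), then stimulated with LPS (250 ng/mL final) plus ATP (1.25 mM final); secreted IL-1B measured by AlphaLISA after 16 hr, decreased signal indicating inhibition.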
# MCF10A rereplic: inducers of DNA re-replication in MCF 10A breast cells | MCF 10A DNA re-replication, Hoechst nuclear intensity, 48 h | Potency, µM (highest dose often 46.1 µM), most hits filed as activators | 350,000 tested, 2.9% active; note: nearly all actives have a fitted effect of over 50% in size
# Hits are given with their value; 0 = inactive; ? = inconclusive; - = no result shown; ! = repeats disagree; [ ] = remark or other dose. Unless noted, calls come from the whole dose curve; as a rule, active = well fitted curve in the direction sought with a large enough effect; inconclusive = small, poorly fitted or top-dose-only effect, or another doubt; inactive = no such curve, though single readings can be large; an effect the other way counts as inactive or inconclusive.
SMILES,PINK1 expr mod,ATXN viability,ATXN2 expr inh,SW480 rerep,IL1B secr inh,MCF10A rereplic
Cc1sc2ncnc(N3CCC(C(=O)NNC(=O)COc4ccc(Cl)cc4)CC3)c2c1C,0,?,-,0,0,?
O=C(CCN1C(=O)/C(=C/c2ccccc2Cl)SC1=S)Nc1cccnc1,0,0,-,0,0,0
COc1cc(-c2noc(C)c2C#Cc2ccc(N)cc2)cc(OC)c1OC,0,?,0,1.2µM,0,?
Cc1ccc(C)c(NC(=O)C2CCCN(S(=O)(=O)c3c(C)noc3/C=C/N(C)C)C2)c1 (centres undefined),0,0,0,0,0,18µM
O=C(CSc1nc2cc(C(=O)NC3CCCC3)ccc2c(=O)n1CC1CCCO1)c1cccc(Cl)c1 (centres undefined),0,0,0,-,-,-
O=C1NC[C@@H](Cc2ccc(O)cc2)N(CCc2cccc3ccccc23)C1=O,0,0,0,0[9.22 µM],0,0
COc1ccc(C(=O)N2CCN(S(=O)(=O)c3ccc(Br)cc3)CC2)cc1,0,0,0,0,0,0
CCN(CC)c1nc2c(S(=O)(=O)c3ccccc3)nnn2c2ccc(Cl)cc12,0,0,0,-,-,-
COCCOC(=O)/C(=C\c1cc(C(C)(C)C)c(O)c(C(C)(C)C)c1)C(C)=O,0,0,-,?,0,3.3µM
Clc1ncccc1-c1nc2ccccc2s1,0,0,0,0,0,0
COCc1cc(=O)[nH]c(Nc2nc3ccccc3o2)n1,0,?,?,?,0,?
CNC(=O)c1cc(Oc2ccc(NC(=O)Nc3ccc(Cl)c(C(F)(F)F)c3)c(F)c2)ccn1,-,-,19µM,-,-,-
Cc1cccc2c1-c1sc(C(=O)NCCCN3CCN(c4cccc(Cl)c4)CC3)cc1CO2,0,?,?,-,-,-
Cc1cc(C)n2c(Nc3cccc(C(F)(F)F)c3)c(-c3ccsc3)nc2n1,0,-,-,-,-,-
O=C(OCc1ccccc1)N1C=CC2CC1c1c(Cl)cccc12 (centres undefined),0,0,0,0,0,23µM
CC1=NN(c2ccc(C)cc2)C(=O)/C1=C\C=C\c1ccccc1,?,?,?,0,-180.3,?
Cn1c(SCc2ccccc2)nnc1C1CCCN(Cc2cccc3ncccc23)C1 (centres undefined),0,0,-,-,-,-
Cc1ccc(NC(=O)CSc2nc3ccccc3c3nc(CCn4c(C)nc5ccccc54)nn23)cc1F,0,?,?,-,-,-
O=C(c1ccc(C(=O)N2CCCc3ccccc32)s1)N1CCCc2ccccc21,0,?,0,0,-52,0
COC[C@@H](c1ccc(C(F)(F)F)cc1)N1CCN(C2(C)CCN(C(=O)c3c(C)ncnc3C)CC2)C[C@H]1C,-,0,0,-,-,-
O=C(Nc1ccc(Cl)c(Cl)c1)C1CC(=O)N(c2ccc(Br)cc2)C1 (centres undefined),0,0,0,0,-60,0
CC(C)c1cnc2c(c1SCC(=O)c1ccccc1)c(=O)n(C)c(=O)n2C,0,-,-,-,-,-
Cc1ccc(Oc2ncnc(N)c2[N+](=O)[O-])cc1C,0,?,0,0,0,?
COc1ccc(C(=O)c2c(C(F)(F)F)oc3c2C(=O)c2ccccc2C3=O)cc1,0,22µM,32µM,5.2µM,?,4.1µM
COC(=O)[C@@]12C[C@@H](CC(=O)N3CCN(C(=O)c4ccco4)CC3)C(=O)N(CCc3ccc(OC)c(OC)c3)C1=CCC(C)(C)C2,-,-,-,-,-51,-
SMILES,PINK1 expr mod,ATXN viability,ATXN2 expr inh,SW480 rerep,IL1B secr inh,MCF10A rereplic
COc1cccc(-c2nnc(NC(=O)CCS(=O)(=O)c3ccc(F)cc3)o2)c1,0,0,-,-,?,-
CCCC12CN3CC(C)(CN(C1)C3c1ccc(OCc3ccccc3)cc1)C2=O (centres undefined),0,0,0,-,-,-
COc1ccc(S(=O)(=O)NC(C)c2ccc3c(c2)OCCO3)cc1 (centres undefined),0,0,-,-,0,-
NS(=O)(=O)c1ccc(N=Nc2c(-c3ccccc3)[nH]n(-c3nc(-c4ccccc4)cs3)c2=O)cc1,0,0,?,2.9µM,?,?
C[C@@H]1CCN(C(=O)CC#N)C[C@H]1N(C)c1ncnc2[nH]ccc12,-,-,0,-,-,-
COc1ccc(CC(=O)NCCS(=O)(=O)N2CCN(c3ccccc3F)CC2)cc1OC,0,-,-,-,-,-
CCCCCCCCCCCCCCCC(=O)OC(CC(=O)O)C[N+](C)(C)C (centres undefined),0,?,?,0.58µM,0,0
CCOc1ccccc1NC(=O)CC1Nc2cc(C)c(C)cc2NC1=O (centres undefined),0,0,0,?,0,18µM
O=C(/C(=C/O)N=Nc1ccccc1)c1ccco1,0,?,0,?,0,15µM
COc1ccc(C(CNC(=O)c2ccc(OCc3ccccc3)cc2)N2CCOCC2)cc1 (centres undefined),0,?,0,0,0,0
C[C@]12c3[nH]c4cc(-c5ccco5)ccc4c3CCN1C(=O)[C@@H](CC(=O)NCCc1ccccn1)C[C@@H]2C(=O)N1CCCCC1,0,0,0,0,-108,?
CCS(=O)(=O)c1ncc(Cl)c(C(=O)Nc2ccc(S(=O)(=O)N(C)c3ccccc3)cc2)n1,0,20µM,20µM,10µM,-103,?
COc1ccc(C(CNC(=O)COc2ccc(-c3ccccc3)cc2)N2CCOCC2)cc1 (centres undefined),0,0,0,0,-61,0
CN1CCN(Cn2cc(/C=C/C(=O)c3ccccc3)c3ccccc32)CC1,0,?,0,?,-66,?
CCCCc1c(-c2ccccc2OC)ncn1Cc1ccc(-c2ccccc2)cc1,0,-,25.1µM,-,?,-
